Outcome and AC50 data for seven compounds are collected here from PubChem BioAssay (EPA / NIEHS).

The nature of assay [1]: ATG_CRE_CIS: Attagene CIS-FACTORIAL HepG2 Assay for human cAMP Responsive Element (CRE) binding protein 3 (AID 2282926). Particulars: HepG2 CRE cis-reporter, Attagene multiplexed mRNA; actives raise or lower the signal. An outline of the steps: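 We dosed HepG2 cells bearing multiple cis-promoter reporter units for 24 h and measured reporter mRNA by RT-PCR with capillary electrophoresis detection. Bidirectional concentration-response fitting used DMSO as negative control.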

The target of assay [2] is CCAAT/enhancer-binding protein beta (Homo sapiens) (UniProt P17676). Kind of assay: ATG_C_EBP_CIS: Attagene CIS-FACTORIAL HepG2 Assay for human CCAAT/Enhancer Binding Protein (C/EBP) beta (AID 2282927). As to conditions: HepG2 Attagene cis-factorial transcription factor reporter; actives raise or lower the signal. A digest of the protocol:
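Chemical-treated HepG2 cells (24 h) bearing cis-regulated reporter constructs were processed for total RNA, then reverse transcription, PCR amplification, fluorescent primer extension and fragment analysis; gain- and loss-of-signal were fitted against DMSO.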

Assay [3] in a line: ATG_CMV_CIS: Attagene CIS-FACTORIAL HepG2 Assay for human CMV (Internal Marker) (AID 2282928).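 Note: endpoint acts as a background internal control marker rather than a target.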 Particulars: HepG2 CMV promoter reporter, transcription factor profiling; actives raise or lower the signal. A digest of the protocol:
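CMV internal-marker background readout in transiently transfected HepG2 cells bearing cis-regulated reporter units. Reporter mRNA is measured 24 h after dosing by RT-PCR and capillary electrophoresis, with bidirectional fitting against DMSO.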

Assay [4] is described as follows: ATG_DR4_LXR_CIS: Attagene CIS-FACTORIAL HepG2 Assay for human Liver X Receptor (LXR), DR4 submotif (AID 2282929). As to conditions: HepG2 Attagene DR4 cis-reporter, mRNA transcription; actives raise or lower the signal. An outline of the steps:
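Cells were transfected with multiple reporter transcription units, exposed to chemicals for 24 hours, then lysed for RNA. Reporter mRNA induction was measured by RT-PCR with capillary electrophoresis detection and fitted in both directions relative to DMSO.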

In assay [5] the target is Aryl hydrocarbon receptor (Homo sapiens) (UniProt P35869). Kind of assay: ATG_Ahr_CIS: Attagene CIS-FACTORIAL HepG2 Assay for human Aryl Hydrocarbon Receptor (Ahr) (AID 2282930). As to conditions: HepG2 AhR cis-factorial reporter transcription; actives raise or lower the signal. A digest of the protocol:
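Following 24 h of chemical dosing, transfected HepG2 liver cells with cis-driven reporter units were lysed for RNA; reporter mRNA was quantified via RT-PCR and capillary electrophoresis, and responses fitted bidirectionally from DMSO.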

Assay [6] in a line: ATG_AP_1_CIS: Attagene CIS-FACTORIAL HepG2 Assay for human Activator Protein 1 (AP-1) (AID 2282931). As to conditions: HepG2 Attagene cis-factorial AP-1 reporter mRNA; actives raise or lower the signal. A digest of the protocol: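 Endogenous transcription-factor activity in human HepG2 liver cells is read through a cis-promoter reporter transcript, sampled 24 h after dosing. Detection uses RT-PCR with capillary electrophoresis; values come from bidirectional fitting relative to DMSO.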

A short description of assay [7]: ATG_AP_2_CIS: Attagene CIS-FACTORIAL HepG2 Assay for human Activator Protein 2 (AP-2) (AID 2282932). Particulars: HepG2 AP-2 cis-reporter, Attagene transcription factor profiling; actives raise or lower the signal. A digest of the protocol:
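HepG2 cells were transiently transfected with multiple cis-promoter reporter transcription units and dosed for 24 h. Reporter mRNA was measured by RT-PCR with capillary electrophoresis fluorescence; bidirectional fits relative to DMSO baseline.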

The nature of assay [8]: ATG_BRE_CIS: Attagene CIS-FACTORIAL HepG2 Assay for human Bone Morphogenetic Protein (BMP) Response Element (BRE) (AID 2282933). Particulars: HepG2 BMP response element reporter, Attagene transcription factor profiling; actives raise or lower the signal. A digest of the protocol: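 Transient MRTU transfection of human HepG2 liver cells; 24 h compound treatment; total RNA isolated, reverse-transcribed, PCR-amplified, 6-FAM labelled, HpaI-cut, capillary electrophoresis. DMSO = negative control/baseline, bidirectional fit.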

Assay [9] addresses Transcription factor E2F1 (Homo sapiens) (UniProt Q01094). Put plainly: ATG_E2F_CIS: Attagene CIS-FACTORIAL HepG2 Assay for human E2F Transcription Factor 1 (AID 2282935). As to conditions: HepG2 Attagene cis-reporter, E2F reporter RNA transcripts; actives raise or lower the signal. An outline of the steps:
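HepG2 cells transiently transfected with multiplexed cis-element reporter units, dosed for 24 h. Reporter mRNA measured by RT-PCR, 6-FAM primer-extension labeling, HpaI digestion and capillary electrophoresis; bidirectional fit versus DMSO baseline.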

Assay [10] in a line: ATG_E_Box_CIS: Attagene CIS-FACTORIAL HepG2 Assay for human Enhancer Box (E-box) (AID 2282936). As to conditions: HepG2 E-box cis-reporter transcription, actives raise or lower the signal. A digest of the protocol: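 HepG2 cells transiently transfected with multiplexed cis-element reporter units sensing endogenous transcription factor activity; 24 h compound exposure. Reporter mRNA measured by RT-PCR, 6-FAM primer extension, HpaI digestion and capillary electrophoresis; bidirectional fit versus DMSO.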

The nature of assay [11]: ATG_M_61_CIS: Attagene CIS-FACTORIAL HepG2 Assay for M61 Transcription Factor (Internal Marker) (AID 2282937). Particulars: HepG2 Attagene CIS-FACTORIAL M61 internal marker reporter; actives raise or lower the signal. An outline of the steps: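 Cells were transfected with reporter units under cis-regulatory promoters, treated with chemicals for 24 h, then lysed for RNA. Reporter transcripts were quantified by RT-PCR and capillary electrophoresis, and activity was fitted bidirectionally against DMSO.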

A short description of assay [12]: ATG_EGR_CIS: Attagene CIS-FACTORIAL HepG2 Assay for human Early Growth Response 1 (EGR1) (AID 2282938). Particulars: HepG2 Attagene CIS-FACTORIAL EGR reporter mRNA; actives raise or lower the signal. An outline of the steps: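 Endogenous TF activity in HepG2 liver cells was gauged through cis-promoter reporter constructs transiently transfected. After 24 h dosing, reporter mRNA was quantified by RT-PCR and capillary electrophoresis, and curves fitted in both directions versus DMSO.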

Assay [13] can be described thus: ATG_M_19_CIS: Attagene CIS-FACTORIAL HepG2 Assay for M19 Transcription Factor (Internal Marker) (AID 2282939). Particulars: HepG2 Attagene CIS-FACTORIAL M19 internal marker reporter; actives raise or lower the signal. A digest of the protocol:
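Transfect HepG2 with MRTU reporter library → dose chemical, 24 h → isolate total RNA, reverse-transcribe with oligo(dT) → PCR, 6-FAM label, HpaI cut (2 h, 37 C) → capillary electrophoresis. Bidirectional fit vs DMSO.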

The nature of assay [14]: ATG_ERE_CIS: Attagene CIS-FACTORIAL HepG2 Assay for Estrogen Response Element (ERE) (AID 2282940). Particulars: HepG2 ERE cis-reporter, Attagene RNA transcript; actives raise or lower the signal. A digest of the protocol:
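Transient MRTU transfection of human HepG2; cis-element promoters; 24 h dosing; total RNA → RT (oligo dT) → PCR → 6-FAM primer extension → HpaI digest → CE fluorescence. Bidirectional fit, DMSO baseline.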

Assay [15] addresses Hepatocyte nuclear factor 3-beta (Homo sapiens) (UniProt Q9Y261). Kind of assay: ATG_FoxA2_CIS: Attagene CIS-FACTORIAL HepG2 Assay for human Forkhead box A2 (FOXA2) (AID 2282942). As to conditions: HepG2 cis-reporter transcription factor activity, 24 h; actives raise or lower the signal. An outline of the steps:
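Endogenous transcription factor activity was read in HepG2 cells carrying transiently transfected cis-promoter reporter units. After 24 h dosing, reporter mRNA was quantified by RT-PCR and capillary electrophoresis, and values fitted bidirectionally versus DMSO.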

Assay [16] is described as follows: ATG_FoxO_CIS: Attagene CIS-FACTORIAL HepG2 Assay for human Forkhead box O (FoxO) (AID 2282943). As to conditions: HepG2 Attagene cis-reporter, FoxO element, mRNA; actives raise or lower the signal. An outline of the steps:
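24 h chemical exposure, HepG2 with transient cis-MRTU transfection. RNA extraction, oligo(dT) RT, reporter-specific PCR, primer-extension labelling, HpaI digestion, CE fragment analysis; bidirectional fit, DMSO baseline.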

Assay [17] is described as follows: ATG_GATA_CIS: Attagene CIS-FACTORIAL HepG2 Assay for human GATA Binding Protein (AID 2282944). As to conditions: HepG2 GATA cis-element reporter, Attagene multiplex mRNA; actives raise or lower the signal. An outline of the steps: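 Transient MRTU transfection, HepG2, 24 h compound exposure. Total RNA → oligo(dT) RT → PCR → 6-FAM primer extension → HpaI cut → CE. Bidirectional fit vs DMSO.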

A short description of assay [18]: ATG_GLI_CIS: Attagene CIS-FACTORIAL HepG2 Assay for human Zinc Finger Protein GLI1 (AID 2282945). As to conditions: HepG2, Attagene cis-factorial reporter mRNA, GLI element; actives raise or lower the signal. An outline of the steps: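 HepG2 cells transiently transfected with cis-promoter multiplexed reporter units report endogenous transcription factor activity. After 24 h chemical exposure, reporter mRNA was quantified by RT-PCR, 6-FAM labelling, HpaI digestion and capillary electrophoresis, with bidirectional fitting against DMSO.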

The nature of assay [19]: ATG_Ets_CIS: Attagene CIS-FACTORIAL HepG2 Assay for human Erythroblast Transformation Specific (ETS) (AID 2282941). As to conditions: HepG2 ETS cis-reporter transcription, actives raise or lower the signal. An outline of the steps:
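HepG2 cells transfected with multiple cis-regulated reporter units measuring endogenous ETS-driven transcription, 24 h after dosing. Reporter mRNA quantified by RT-PCR with capillary electrophoresis; bidirectional fit relative to DMSO.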

SMILES strings stand for the structures. Calls of active or inactive are those of the source. Rule for the calls: active = hit-call score of the fitted dose curve at least 0.9, where 1 is the maximum; inactive = score below 0.9.

Sequence of Aryl hydrocarbon receptor (Homo sapiens) (P35869 whole entry, looked up): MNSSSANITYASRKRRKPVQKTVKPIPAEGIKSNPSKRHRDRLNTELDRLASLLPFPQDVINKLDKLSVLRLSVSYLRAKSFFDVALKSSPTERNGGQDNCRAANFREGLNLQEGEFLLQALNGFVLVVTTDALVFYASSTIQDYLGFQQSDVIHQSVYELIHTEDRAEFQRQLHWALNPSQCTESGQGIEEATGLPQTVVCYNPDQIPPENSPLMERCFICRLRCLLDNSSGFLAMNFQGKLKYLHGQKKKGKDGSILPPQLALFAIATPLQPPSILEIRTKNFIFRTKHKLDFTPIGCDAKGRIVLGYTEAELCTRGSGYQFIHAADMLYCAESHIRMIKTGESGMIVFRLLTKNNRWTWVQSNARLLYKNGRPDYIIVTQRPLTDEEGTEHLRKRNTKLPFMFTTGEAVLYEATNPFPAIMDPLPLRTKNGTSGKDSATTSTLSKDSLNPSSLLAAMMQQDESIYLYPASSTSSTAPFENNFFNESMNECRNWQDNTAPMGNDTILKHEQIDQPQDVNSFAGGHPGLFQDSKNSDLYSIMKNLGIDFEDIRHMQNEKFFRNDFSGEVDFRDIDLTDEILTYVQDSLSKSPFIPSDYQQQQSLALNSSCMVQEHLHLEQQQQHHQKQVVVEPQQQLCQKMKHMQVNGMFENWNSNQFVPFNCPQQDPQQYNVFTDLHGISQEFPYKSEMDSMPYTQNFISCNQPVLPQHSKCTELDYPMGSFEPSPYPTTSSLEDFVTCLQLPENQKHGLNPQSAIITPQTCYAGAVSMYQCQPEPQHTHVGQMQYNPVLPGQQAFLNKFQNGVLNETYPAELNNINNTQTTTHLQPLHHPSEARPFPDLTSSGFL
Sequence of CCAAT/enhancer-binding protein beta (Homo sapiens) (P17676 whole entry, looked up, the tested form may be a part): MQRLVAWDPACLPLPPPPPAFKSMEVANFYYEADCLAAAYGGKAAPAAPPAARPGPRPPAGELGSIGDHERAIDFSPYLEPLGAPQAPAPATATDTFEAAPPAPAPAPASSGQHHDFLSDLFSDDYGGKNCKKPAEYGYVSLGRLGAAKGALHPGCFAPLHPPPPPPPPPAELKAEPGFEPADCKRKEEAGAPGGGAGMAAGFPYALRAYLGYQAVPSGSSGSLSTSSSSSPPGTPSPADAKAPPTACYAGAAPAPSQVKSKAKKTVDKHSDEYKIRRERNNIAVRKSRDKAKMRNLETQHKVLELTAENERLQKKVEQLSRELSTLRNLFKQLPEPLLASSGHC
Sequence of Transcription factor E2F1 (Homo sapiens) (Q01094 whole entry, looked up): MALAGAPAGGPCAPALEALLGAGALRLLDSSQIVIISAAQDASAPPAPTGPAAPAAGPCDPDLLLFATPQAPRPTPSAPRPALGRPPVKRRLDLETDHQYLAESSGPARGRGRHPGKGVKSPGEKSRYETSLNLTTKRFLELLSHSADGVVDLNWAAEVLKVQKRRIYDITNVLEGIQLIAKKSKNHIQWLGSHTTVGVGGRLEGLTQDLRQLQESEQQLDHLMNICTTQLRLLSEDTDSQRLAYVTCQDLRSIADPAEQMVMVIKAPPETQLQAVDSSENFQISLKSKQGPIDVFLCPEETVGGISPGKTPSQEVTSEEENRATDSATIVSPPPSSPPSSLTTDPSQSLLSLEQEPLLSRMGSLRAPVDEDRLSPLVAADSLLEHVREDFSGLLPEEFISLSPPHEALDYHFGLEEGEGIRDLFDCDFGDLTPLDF
Sequence of Hepatocyte nuclear factor 3-beta (Homo sapiens) (Q9Y261 whole entry, looked up): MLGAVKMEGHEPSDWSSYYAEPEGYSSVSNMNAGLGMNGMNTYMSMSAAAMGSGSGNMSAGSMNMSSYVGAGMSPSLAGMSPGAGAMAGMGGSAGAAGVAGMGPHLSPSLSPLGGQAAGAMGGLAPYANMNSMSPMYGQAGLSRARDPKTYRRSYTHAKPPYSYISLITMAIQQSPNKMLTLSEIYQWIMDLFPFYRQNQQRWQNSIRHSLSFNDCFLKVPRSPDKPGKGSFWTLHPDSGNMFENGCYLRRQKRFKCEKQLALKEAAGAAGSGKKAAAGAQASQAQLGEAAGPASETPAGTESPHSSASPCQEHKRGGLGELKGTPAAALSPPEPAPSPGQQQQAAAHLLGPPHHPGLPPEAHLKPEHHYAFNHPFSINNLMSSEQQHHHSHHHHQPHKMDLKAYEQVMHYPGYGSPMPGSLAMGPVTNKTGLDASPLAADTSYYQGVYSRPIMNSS

On to `CC(C)(C)NC(N)=O`, for which the outcome in assay [1], in assay [2], in assay [3], in assay [4], in assay [5] and in assay [6] was inactive. In addition, the call in [7], in assay [8], in assay [9], in assay [10], in [11] and in [12] was inactive. The result in assay [13], in [14], in assay [15], in assay [16], in assay [17] and in assay [18] was inactive.

For `CC(C#N)(CCC(=O)O)N=NC(C)(C#N)CCC(=O)O` (stereo not drawn), the compound was classed as inactive in [1], in assay [2], in [3], in assay [4], in [5] and in assay [6]. Besides, the compound was classed as inactive in assay [7], in assay [8], in assay [9], in assay [10], in [11] and in assay [12]. Besides, the result in assay [13], in [19], in assay [15], in assay [16] and in assay [17] was inactive.

As to `CCC(=O)OCc1ccccc1`, the compound was called inactive in assay [1], in assay [2], in assay [3], in [4], in assay [5] and in assay [6]. In addition, the result in assay [7], in assay [8], in [9], in assay [10], in assay [11] and in assay [12] was inactive. For the same compound, the result in [13], in assay [19], in assay [15], in assay [16], in [17] and in assay [18] was inactive.

Consider `Clc1sc(Cl)c(Cl)c1Cl`, for which the outcome in assay [1], in assay [2], in [3], in [4], in assay [5] and in assay [6] was inactive. The result in [7], in assay [8], in assay [9], in assay [10], in assay [11] and in assay [12] was inactive. For the same compound, the call in assay [13], in assay [14], in [19], in assay [15], in assay [16] and in assay [17] was inactive. In [18], the call was inactive.

The term AC50 denotes the concentration giving half of the maximal activity seen. As for `O=C(O)COCCN1CCN(C(c2ccccc2)c2ccc(Cl)cc2)CC1` (stereo not drawn), the call in assay [1], in assay [2], in [3], in assay [4], in [5] and in assay [6] was inactive. Besides, the compound was classed as inactive in assay [7], in assay [8], in [9], in assay [10], in [11] and in assay [12]. Further, the result in assay [13], in [19], in assay [16], in assay [17] and in [18] was inactive. Also, the AC50 in assay [14] was 18.8 µM (active).

`CCCc1ccccc1O`: the outcome in [1], in assay [2], in assay [3], in assay [4], in assay [6] and in [7] was inactive. For the same compound, the compound was called inactive in assay [8], in assay [9], in [10], in [11], in assay [12] and in assay [13]. Also, the call in [19], in assay [15], in [16], in assay [17] and in assay [18] was inactive. In addition, the AC50 in assay [5] is 23.9 µM (active).

With `CC1(C)[C@H]2CC[C@]1(C)[C@H](O)C2`, the compound was called inactive in assay [1], in [2], in assay [3], in [4], in assay [5] and in assay [6]. Further, the call in [7], in assay [8], in assay [9], in assay [10], in assay [11] and in assay [12] was inactive. The compound was called inactive in assay [16], in [17] and in [18].
